Test [1] can be described thus: Cell Viability - Mesenchymal (AID 546).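 Further: cells exposed to compound for 40 hours before reading; 0% = DMSO only and -100% = 100 µM tamoxifen.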 The following applies: mesenchymal cells viability, qHTS; activity change, negative = cytotoxicity: at 91.7 µM (top of the series). The procedure, abridged: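 Human kidney mesenchymal cells from normal renal glomeruli, 1000 cells/well, rested 5 hr at 37 °C, then treated 40 hr at 37 °C in complete medium. Cellular ATP read by CellTiter-Glo luminescence; AC50 from Hill-equation fits.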
On the technique in general: Quantitative high-throughput screening tests each substance at several concentrations.

A short description of test [2]: Cellular Toxicity (caspase-3) HepG2 (AID 654).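 Further: cells exposed to compound for 16 hours before reading; 0% = DMSO alone and 100% = caspase signal from 100 µM tamoxifen.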 Summed up:
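HepG2 cells (1500/well) in complete medium were treated with compounds for 16 hr at 37 °C. Caspase-3/7 activity was then read as luminescence from peptide-aminoluciferin cleavage. AC50 came from Hill fits, normalized to DMSO and 100 uM tamoxifen.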

A short description of test [3]: Cellular Toxicity (caspase-3) Jurkat (AID 655).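 Further: cells exposed to compound for 16 h at 37 °C before reading.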 Further: potency means the concentration at half of the fitted maximal effect. The procedure, abridged: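 Jurkat cells (5000/well) in complete medium exposed 16 h at 37 C; caspase-3/7 activity read by Caspase-Glo luminescence after 20 min at room temperature. Normalized to DMSO and 100 uM tamoxifen; AC50 from Hill fits.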
Test [4] can be described thus: Cellular Toxicity (caspase-3) HUV-EC-C (AID 656).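 Further: 0% = DMSO basal and 100% = 100 µM tamoxifen.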 The procedure, abridged: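 HUV-EC-C cells (1000/well) in complete medium, compound-treated 16 h at 37 °C; caspase-3/7 activity read by Caspase-Glo 3/7 luminescence. Normalized to DMSO (basal) and 100 uM tamoxifen (100%); AC50 from Hill-equation concentration-response fits.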
Test [5] is described as follows: Cellular Toxicity (caspase-3) SHSY5Y (AID 657). Summed up:
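SH-SY5Y human neuroblastoma cells, 1500/well, exposed to compound for 16 hours at 37 °C in complete medium. Caspase-3/7 activity read by Caspase-Glo luminescence after 1 hr at room temperature, normalized to DMSO and 10 uM staurosporine; AC50 from Hill fit.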

A short description of test [6]: Cellular Toxicity (caspase-3) BJ (AID 658).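 Further: 0% = DMSO basal and 100% = 10 µM staurosporine.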 The procedure, abridged:
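BJ human foreskin fibroblasts, 1000 cells/well, treated 16 hours at 37 °C in complete medium; caspase 3/7 activity by Caspase-Glo luminescence after 1 hr at room temperature. Normalized to DMSO and 10 uM staurosporine; AC50 from Hill fits.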

The nature of test [7]: Cellular Toxicity (caspase-3) MRC-5 (AID 659). Further: potency means the concentration at half of the fitted maximal effect.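 On caspase-3 activation: 0% = DMSO basal and 100% = 10 µM staurosporine.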 The following applies: Potency: caspase-3 activation. The procedure, abridged:
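MRC-5 human normal lung fibroblasts, 1500 cells/well, treated 16 h at 37 °C in complete medium. Caspase 3/7 measured by Caspase-Glo luminescence after 1 h at room temperature. Normalized to DMSO and 10 uM staurosporine; AC50 from Hill fit.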

Test [8] in a line: Cellular Toxicity (caspase-3) Mesangial (AID 660). Summed up:
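Human renal glomerular mesangial cells (1000/well) were treated with compounds for 16 h at 37 °C in complete medium, then caspase 3/7 activity was read by Caspase-Glo luminescence. Data were normalized to DMSO and 100 uM tamoxifen; AC50 from Hill fits.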

Test [9] is described as follows: Cellular Toxicity (caspase-3) SK-N-SH (AID 661). Further: potency means the concentration at half of the fitted maximal effect.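 On caspase-3 activation: 0% = DMSO basal and 100% = 10 µM staurosporine.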 The procedure, abridged:
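SK-N-SH human neuroblastoma cells (1500/well) were treated with compounds for 16 hr at 37 °C in complete medium; caspase 3/7 activity was read by Caspase-Glo luminescence. AC50 came from Hill fits of data normalized to DMSO and 10 uM staurosporine.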

A short description of test [10]: Cellular Toxicity (caspase-3) H-4-II-E (AID 663). Further: potency means the concentration at half of the fitted maximal effect.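 On caspase-3 activation: cells exposed to compound for 16 hr before readout; 0% = DMSO basal and 100% = 100 µM tamoxifen.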 The conditions noted are these: Potency: caspase-3 activation. The procedure, abridged: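 Rat hepatoma H-4-II-E cells (1500/well) plated 5 hr, then exposed to compound titrations for 16 hr at 37 °C. Caspase-Glo 3/7 luminescence read after 20 min at RT; data normalized to DMSO and 100 uM tamoxifen, AC50 from Hill fits.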

The nature of test [11]: Cellular Toxicity (caspase-3) N2a (AID 665).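 Further: compound exposure lasted 16 h at 37 °C before readout.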 Further: potency means the concentration at half of the fitted maximal effect. The following applies: Potency: caspase-3 activation. The procedure, abridged: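 Mouse N2a neuroblastoma cells (1500/well) were treated with compounds for 16 h at 37 °C, then caspase-3/7 activity was read by Caspase-Glo luminescence after 1 h at room temperature. Data were normalized to DMSO and 10 uM staurosporine; AC50 from Hill fits.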

Test [12] in a line: Cellular Toxicity (caspase-3) NIH 3T3 (AID 666).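 Further: caspase signal read after 16 h compound exposure.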 Further: potency means the concentration at half of the fitted maximal effect.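 On caspase-3 activation: 0% = DMSO basal and 100% = 100 µM tamoxifen stimulation.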 The procedure, abridged: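 Mouse NIH 3T3 fibroblasts (1000 cells/well) were treated with compound for 16 hr at 37°C in complete medium; caspase-3/7 activity was read by Caspase-Glo luminescence. Normalized to DMSO and 100 uM tamoxifen; AC50 from Hill fits.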
Test [13] is described as follows: Cellular Toxicity (caspase-3) Renal Proximal Tubule (AID 667).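 Further: cells exposed to compound for 16 hours at 37 °C before detection; 0% = DMSO basal and 100% = 10 µM staurosporine.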 Summed up:
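Freshly isolated primary rat kidney proximal tubule cells, 1000/well, treated 16 hr at 37 °C, then Caspase-Glo 3/7 luminescence after 1 hr. Normalized to DMSO and 10 uM staurosporine; AC50 from Hill fit.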

The target of test [14] is Guanine nucleotide-binding protein G(i) subunit alpha-1 (Homo sapiens) (UniProt P63096). The test is described as follows: qHTS Assay for Inhibitors of RGS12 GoLoco Motif Activity (Green Fluorophore) (AID 879).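 Further: 0% = labeled peptide with Gαi1 and full inhibition = labeled peptide alone without protein; negative values mean loss of peptide binding seen as reduced polarization.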 Summed up: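 Fluorescence polarization assay: 50 nM Gαi1 with 10 nM FITC-labeled RGS12 GoLoco peptide in 10 mM Tris pH 7.5, 150 mM NaCl, 0.1 mM GDP, 0.05% NP40, 10 min at room temperature with compound.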

For test [15], the target named is Cytochrome P450 3A4 (Homo sapiens) (UniProt P08684). The experiment in a line: qHTS Assay for Inhibitors and Substrates of Cytochrome P450 3A4 (AID 884). Further: nearly all actives have a fitted effect of over 50% in size. Further: potency means the concentration at half of the fitted maximal effect. On activity change, negative = inhibition: on the % scale 0 is the no-effect control and ±100 the full control effect. The procedure, abridged:
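20 nM human CYP3A4 with 25 uM Luciferin-PPXE (at KM) in 200 mM KPO4, preincubated 10 min with compound; NADPH regeneration started a 60 min RT reaction. Luciferin detected by luminescence, normalized to 57 uM ketoconazole as full inhibition.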

The target in test [16] is 3',5'-cyclic-AMP phosphodiesterase 4B (Homo sapiens) (UniProt Q07343). The test is described as follows: qHTS Assay for Inhibitors of PDE-IV (AID 607; active means well fitted activation curve with a large enough effect in the main read-out, with a control signal flat, not every such curve was filed as active; further: % of control where 0% means no effect). The procedure, abridged: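 ACTOne HEK293 cells carry a modified cAMP-gated CNG channel and express endogenous PDE4; plated 1000 cells/well, compounds up to 22.9 uM final. Membrane-potential dye fluorescence (ex 535/em 590) was read; parental cells received 10 uM forskolin + 100 uM RO 20-1724.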

The target in test [17] is Cytochrome P450 3A4 (Homo sapiens) (UniProt P08684). The test is described as follows: qHTS Assay for Activators of Cytochrome P450 3A4 (AID 885). Further: nearly all actives have a fitted effect of over 65% in size. Further: potency means the concentration at half of the fitted maximal effect. Summed up:
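20nM CYP3A4 + 25uM Luciferin-PPXE (=KM), 200mM KPO4; cpd 10 min RT; NADPH regen, 60 min RT; stop w/ detection buffer, 20 min; luminescence. Normalized to 57 uM ketoconazole.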

Test [18] in a line: qHTS Assay for Identification of Small Molecule Antagonists for NFkB Signaling Pathway (AID 895; active means well fitted inhibition curve with a large enough effect in the signal ratio, with a control signal flat, not every such curve was filed as active; the % refers to the signal ratio; further: on the % scale 0 is the no-effect control and ±100 the full control effect). The procedure, abridged:
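ME-180 NFkB-bla cells (beta-lactamase under NFkB response element), plated overnight, treated with compound then 10 pM TNF alpha (about EC50) for 5 hrs at 37 C. LiveBLAzer FRET read at 460/530 nm emission, 405 nm excitation.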

Test [19] concerns the target Cytochrome P450 2D6 (Homo sapiens) (UniProt P10635). The test is described as follows: qHTS Assay for Inhibitors and Substrates of Cytochrome P450 2D6 (AID 891). Further: nearly all actives have a fitted effect of over 60% in size. Further: potency means the concentration at half of the fitted maximal effect.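 On activity change, negative = inhibition: luciferin methyl ether substrate demethylated by CYP2D6 with NADPH regeneration; on the % scale 0 is the no-effect control and ±100 the full control effect.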 Summed up:
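Human CYP2D6 (5 nM) with 30 uM Luciferin-ME EGE (at Km) in 100 mM KPO4, compound preincubated 10 min, then NADPH regeneration system for 60 min at room temperature. Luciferin read by luminescence; normalized to 1.43 uM quinidine.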

Test [20] concerns the target Cytochrome P450 2C9 (Homo sapiens) (UniProt P11712). The experiment in a line: qHTS Assay for Inhibitors and Substrates of Cytochrome P450 2C9 (AID 883). Further: on the % scale 0 is the no-effect control and ±100 the full control effect; nearly all actives have a fitted effect of over 60% in size. The procedure, abridged:
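Human CYP2C9 (10nM) with Luciferin-H at 100uM (its KM) in 25mM KPO4; compound preincubated 10 min at 37C, then NADPH regeneration for 60 min at 37C. Luciferin read by luminescence after detection reagent; normalized to 57uM sulphaphenazole as full inhibition.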

Unmarked numbers belong to inactive results. Results filed as inconclusive are left out. Activity calls are given as the source filed them. Unless noted, the call rests on the fitted dose curve; in most records, active means well fitted curve in the direction sought with a large enough effect; inconclusive means small, poorly fitted or top-dose-only effect, or another doubt; inactive means no such curve, though single readings can be large; an effect the other way counts as inactive or inconclusive.

From PubChem BioAssay (NCATS) come the findings set out here.

Chain of Cytochrome P450 3A4 (Homo sapiens) (P08684 whole entry, looked up): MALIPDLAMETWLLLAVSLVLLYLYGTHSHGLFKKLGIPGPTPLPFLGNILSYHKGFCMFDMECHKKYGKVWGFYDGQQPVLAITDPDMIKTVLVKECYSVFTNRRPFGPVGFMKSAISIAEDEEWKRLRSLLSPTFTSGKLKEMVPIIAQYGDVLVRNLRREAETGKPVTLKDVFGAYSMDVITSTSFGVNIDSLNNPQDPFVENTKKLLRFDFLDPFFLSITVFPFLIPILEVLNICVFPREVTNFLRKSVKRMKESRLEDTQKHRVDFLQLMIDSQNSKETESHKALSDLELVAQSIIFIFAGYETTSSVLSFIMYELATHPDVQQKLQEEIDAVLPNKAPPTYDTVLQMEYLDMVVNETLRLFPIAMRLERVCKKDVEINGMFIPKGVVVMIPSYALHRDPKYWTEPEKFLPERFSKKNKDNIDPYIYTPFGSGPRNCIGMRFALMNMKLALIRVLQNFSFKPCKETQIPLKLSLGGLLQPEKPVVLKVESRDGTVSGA
Chain of 3',5'-cyclic-AMP phosphodiesterase 4B (Homo sapiens) (Q07343 whole entry, looked up): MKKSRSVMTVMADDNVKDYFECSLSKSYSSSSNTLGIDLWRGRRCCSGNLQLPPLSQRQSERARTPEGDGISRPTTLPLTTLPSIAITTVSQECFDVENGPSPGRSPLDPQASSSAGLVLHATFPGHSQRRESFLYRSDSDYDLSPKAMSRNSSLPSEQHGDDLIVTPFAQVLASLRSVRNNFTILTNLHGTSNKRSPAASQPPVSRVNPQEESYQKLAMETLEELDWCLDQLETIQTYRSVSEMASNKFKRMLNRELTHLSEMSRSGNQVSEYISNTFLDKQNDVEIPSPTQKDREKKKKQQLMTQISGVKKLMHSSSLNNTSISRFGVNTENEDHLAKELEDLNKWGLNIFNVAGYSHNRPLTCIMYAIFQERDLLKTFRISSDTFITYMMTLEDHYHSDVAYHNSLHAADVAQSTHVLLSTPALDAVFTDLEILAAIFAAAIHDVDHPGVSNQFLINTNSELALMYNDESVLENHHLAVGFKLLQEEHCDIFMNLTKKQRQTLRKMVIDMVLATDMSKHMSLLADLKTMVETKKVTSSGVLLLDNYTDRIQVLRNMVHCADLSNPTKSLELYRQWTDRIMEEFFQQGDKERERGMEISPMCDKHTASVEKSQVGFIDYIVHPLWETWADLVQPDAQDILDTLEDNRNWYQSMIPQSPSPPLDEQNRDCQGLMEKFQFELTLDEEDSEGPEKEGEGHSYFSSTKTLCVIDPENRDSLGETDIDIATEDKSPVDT
Chain of Cytochrome P450 2D6 (Homo sapiens) (P10635 whole entry, looked up): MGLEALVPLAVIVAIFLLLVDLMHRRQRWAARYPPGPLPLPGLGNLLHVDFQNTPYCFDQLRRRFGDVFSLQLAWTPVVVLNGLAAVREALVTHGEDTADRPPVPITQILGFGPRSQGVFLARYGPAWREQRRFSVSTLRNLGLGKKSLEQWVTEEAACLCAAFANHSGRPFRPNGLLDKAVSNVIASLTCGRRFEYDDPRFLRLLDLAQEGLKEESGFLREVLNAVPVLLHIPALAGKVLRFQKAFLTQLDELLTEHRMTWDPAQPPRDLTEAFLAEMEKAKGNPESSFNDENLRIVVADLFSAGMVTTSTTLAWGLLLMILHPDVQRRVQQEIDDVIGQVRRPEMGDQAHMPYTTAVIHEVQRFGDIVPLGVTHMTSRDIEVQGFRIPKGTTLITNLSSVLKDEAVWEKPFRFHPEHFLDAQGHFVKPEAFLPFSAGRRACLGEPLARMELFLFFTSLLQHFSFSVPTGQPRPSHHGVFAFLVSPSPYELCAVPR
Chain of Guanine nucleotide-binding protein G(i) subunit alpha-1 (Homo sapiens) (P63096 whole entry, looked up): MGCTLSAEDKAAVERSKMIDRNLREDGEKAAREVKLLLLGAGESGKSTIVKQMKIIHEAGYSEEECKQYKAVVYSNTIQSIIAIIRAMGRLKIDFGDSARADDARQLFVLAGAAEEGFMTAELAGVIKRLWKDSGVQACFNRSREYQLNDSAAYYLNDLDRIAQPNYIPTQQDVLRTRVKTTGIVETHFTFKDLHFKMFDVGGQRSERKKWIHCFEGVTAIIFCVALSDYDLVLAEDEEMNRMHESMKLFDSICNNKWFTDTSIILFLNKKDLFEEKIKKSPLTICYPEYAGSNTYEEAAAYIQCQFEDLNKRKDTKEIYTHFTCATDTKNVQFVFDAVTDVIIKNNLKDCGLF
Chain of Cytochrome P450 2C9 (Homo sapiens) (P11712 whole entry, looked up): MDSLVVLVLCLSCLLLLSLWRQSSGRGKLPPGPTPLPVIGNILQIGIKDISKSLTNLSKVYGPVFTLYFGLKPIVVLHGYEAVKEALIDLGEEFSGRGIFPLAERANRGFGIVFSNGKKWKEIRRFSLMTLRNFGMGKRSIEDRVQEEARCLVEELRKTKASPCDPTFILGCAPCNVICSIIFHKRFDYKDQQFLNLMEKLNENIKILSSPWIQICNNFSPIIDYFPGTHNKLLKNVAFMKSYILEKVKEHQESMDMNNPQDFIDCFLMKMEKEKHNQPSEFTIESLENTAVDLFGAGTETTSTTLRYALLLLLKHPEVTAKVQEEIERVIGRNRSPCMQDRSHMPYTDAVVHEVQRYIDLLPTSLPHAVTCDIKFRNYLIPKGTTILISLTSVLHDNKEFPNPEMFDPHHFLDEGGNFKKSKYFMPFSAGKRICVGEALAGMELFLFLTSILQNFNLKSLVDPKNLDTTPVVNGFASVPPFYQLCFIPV

Consider `C[C@]12CC[C@@H]3c4ccc(O)cc4CC[C@H]3[C@@H]1CC[C@@H]2O`, for which the activity change, negative = cytotoxicity in test [1] is -23.1%. Further, the Potency result in test [2], in test [3], in [5], in test [7], in [9] and in [10] was “inactive” throughout. In addition, the Potency result in test [11], in [12] and in test [15] was “inactive” each time. The call in test [4], in test [6], in [8], in test [13] and in test [14] was inactive.

As for `N[C@@H](Cc1cnc[nH]1)C(=O)O`, the molecule was called inactive in [16] and in test [14]. Besides, the Potency result in test [17] and in [18] was “inactive” throughout.

On to `CCN(CC)C(=O)N1CCN(C)CC1`, for which the outcome in test [16] was inactive. Also, in test [15], the Potency entry was “inactive”.

Turning to `C1CCc2nnnn2CC1`, the molecule was called inactive in test [16] and in test [14]. For the same molecule, in test [15], the Potency entry was “inactive”.

Consider `Oc1cc(O)c2c(c1)O[C@H](c1ccc(O)c(O)c1)[C@H](O)C2`, for which the molecule was called inactive in test [16] and in [14]. For the same molecule, the Potency entry in [17] is “inactive”.

For `CC(=O)N(O)CCCCCNC(=O)CCC(=O)N(O)CCCCCNC(=O)CCC(=O)N(O)CCCCCN`, the call in test [16] was inactive. Moreover, the Potency entry in [15] was “inactive”.

Take `O=C(CCCN1CCC(O)(c2ccc(Br)cc2)CC1)c1ccc(F)cc1`: the molecule was called inactive in test [16]. For the same molecule, in [15], the Potency result is “inactive”. The Potency in test [17] was 10 µM (active); in test [19], 3.98 µM (active).

Regarding `CN1[C@@H]2CC[C@H]1CC(OC(=O)c1c[nH]c3ccccc13)C2` (stereo not given in full), the molecule was called inactive in [16] and in test [14].

For the molecule `O=C1c2ccccc2C(=O)C1c1ccccc1`, the molecule was called inactive in [16]. In addition, the Potency result in [17] is “inactive”.

Turning to `CN1CCN(C(c2ccccc2)c2ccccc2)CC1`, the outcome in test [16] was inactive. Further, in test [15], the Potency result is “inactive”.

Regarding `CNCCC=C1c2ccccc2CCc2ccccc21`, the outcome in test [16] and in test [14] was inactive. Besides, in [20], the activity change, negative = inhibition is -6.44% [at 11.4 µM]. In test [17], the Potency result was “inactive”. Further, the Potency in test [19] was 3.16 µM (active).

As to `CN(C)CC/C=C1\c2ccccc2Sc2ccc(Cl)cc21`, the molecule was called inactive in test [16]. Further, the Potency result in [17] was “inactive”. Moreover, in test [19], the Potency was 2.51 µM (active).

With `CN(C(=O)CN(CCO)CC(=O)N(C)C(C)(C)Cc1ccccc1)C(C)(C)Cc1ccccc1`, the result in test [16] was inactive. Also, the Potency result in [17] was “inactive”. Moreover, in test [19], the Potency is 3.16 µM (active).

In the case of `O=C1CCC(c2ccc(-n3ccnc3)cc2)=NN1`, the call in test [16] and in test [14] was inactive. Further, the Potency in test [15] is 1.58 µM (active); in test [19], 2.51 µM (active). Moreover, the Potency entry in test [17] is “inactive”.

For `COc1cccc2c1C(=O)c1c(O)c3c(c(O)c1C2=O)C[C@@](O)(C(C)=O)C[C@@H]3O[C@H]1C[C@H](N)[C@H](O)[C@H](C)O1`, the molecule was called inactive in test [16] and in test [4]. The Potency in test [3] is 0.00501 µM (active); in test [7], 31.6 µM (active); in test [9] it was 0.126 µM (active); in [10], 12.6 µM (active); in [11] it was 3.98 µM (active); in test [12] it was 31.6 µM (active). The Potency result in test [17] and in test [19] was “inactive” each time.
